Measured values: PubChem BioAssay AID720518 (National Center for Advancing Translational Sciences (NCATS), 2013)
Inconclusive results are not listed. A number with no mark means an inactive call. The call rests on the fitted dose curve.

assay: qHTS for Inhibitors of Cell Surface uPA Generation: Wild-type Protective Antigen (WT-PrAg) Counterscreen for Cherry-picked Compounds; conditions: cells, WT protective antigen toxicity counterscreen; series mostly up to 115 µM; activity (protection): at the top concentration; further: 0% is about no effect

Row | SMILES | activity (protection) [%]
1 | NC(=O)c1ccc(NC(=O)CN2CCN(S(=O)(=O)c3ccc4ccccc4c3)CC2)cc1 | 1.81
2 | O=C(CCCC(=O)N(c1cccc(F)c1)C(C(=O)NC1CCCC1)c1ccc(O)cc1)Nc1ccccn1 (stereo not given) | -1.3
3 | Cn1c(SCC(=O)NNC(=O)c2ccc(Br)cc2)nnc1-c1cccnc1 | -1.04
4 | CCn1c(=O)cc(C(=O)OC)sc1=Nc1ccc(F)c(F)c1 | -2.26
5 | Cc1ccccc1O | -0.342
6 | CCOc1ccc(OCC)c(NC(=O)c2ccc(CNc3c(N4CCCC4)c(=O)c3=O)cc2)c1 | -2.6
7 | CC1Cc2nc(SCC(=O)Nc3ccc4c(c3)OCO4)n(-c3ccc(F)cc3)c(=O)c2S1 (stereo not given) | -0.181
8 | COc1cc(CN2CCN(S(=O)(=O)c3ccccc3)CC2)cc(OC)c1OC | -0.212
9 | CC(C)c1ccc(SCc2noc(C(=O)NCC3CCCO3)c2C(=O)O)cc1 (stereo not given) | 0.0703
10 | O=C(NNC(=O)c1cccc(-n2cccc2)c1)c1ccc(F)cc1 | -0.872
11 | O=C(c1cc(COc2ccc(F)cc2Cl)on1)N1CCCCCC1 | 0.109
12 | C=CCOC(=O)C1=C[C@H](c2ccc(C(F)(F)F)cc2)[C@@H](CCCO)[C@H](OCC)O1 | -1.89
13 | NC(=O)CC(NC(=O)Cc1cccc2ccccc12)c1ccc(N2CCN(c3ccccc3)CC2)c([N+](=O)[O-])c1 (stereo not given) | 0.0175
14 | CC(/C=C1\SC(=S)N(CCCC(=O)Nc2ccc(C(=O)O)cc2)C1=O)=C\c1ccccc1 | -1.6
15 | CCOc1ccc(NS(=O)(=O)c2ccc(C(=O)N3CCC3)cc2)cc1 | -0.678
16 | COCCOc1ccc(C(F)(F)F)cc1NC(=O)COC(=O)Cc1c[nH]c2ccccc12 | -0.946
17 | CC(C)(C)NC(=O)C(c1cccs1)N(C(=O)c1csnn1)c1ccccc1F (stereo not given) | -0.113
18 | CC(C)Cn1cnc2c1c(=O)[nH]c(=O)n2Cc1ccccc1 | 0.91
19 | COc1ncnc(NS(=O)(=O)c2ccc(N)cc2)c1OC | 0.0309
20 | O=C(N/C(=C\c1cccc([N+](=O)[O-])c1)C(=O)N1CCOCC1)c1ccc([N+](=O)[O-])cc1 | 0.117

Row | SMILES | activity (protection) [%]
21 | C=C(C)C(=O)O[C@H]1C/C(C)=C\C(=O)/C=C(\C)[C@H](O)[C@@H]2OC(=O)C(=C)[C@@H]21 | 8.03
22 | CCn1c2ccccc2c2n[nH]c(=S)nc21 | -0.605
23 | Cc1nn(CC(=O)OCC(=O)NC(C)c2ccccc2)c(C)c1[N+](=O)[O-] (stereo not given) | -0.966
24 | CCC(NC(=O)Cc1c(C)c2c(cc(C)c3c(C)c(C)oc32)oc1=O)C(=O)O (stereo not given) | -2.27
25 | CC(=O)Nc1nc2ccccc2[nH]1 | 0.0855
26 | COc1ccc(CN2CCN(Cc3ccc(C(F)(F)F)cc3)CC2)cc1 | -1.82
27 | COc1ccc(C(=O)NNC(=O)Cc2ccc(Cl)cc2)cc1 | 1.34
28 | COc1ccc(OC)c(N2C(=O)CC(Cc3cc(C)cc(C)c3)C2=O)c1 (stereo not given) | -0.552
29 | CS/C(=C\[N+](=O)[O-])Nc1ccccc1 | -2.26
30 | CCOC(=O)c1c(NC(=O)CC2SC(N)=NC2=O)sc2c1CCC(C)C2 (stereo not given) | -1.85
31 | O=C(Cn1cnc2c(OCc3ccccc3)ncnc21)NCCCN1CCCC1=O | -1.87
32 | COc1cccc(C(=O)NCC(c2ccco2)N2CCc3ccccc3C2)c1 (stereo not given) | 0.587
33 | CN1CCN(C2=Nc3ccccc3Oc3ccc(Cl)cc32)CC1 | -0.292
34 | CN(C)C(=S)Nc1ccc(S(=O)(=O)N2CCCCC2)cc1 | -0.577
35 | COc1ccc(OC)c(S(=O)(=O)N2CCN(Cc3ccccc3)CC2)c1 | 0.596
36 | O=[N+]([O-])c1cccc(-c2noc(-c3cccs3)n2)c1 | 3.04
37 | O=C(NNC(=O)c1ccc2ccccc2c1)Nc1ccc(F)cc1 | 1.47
38 | Cc1ccc(-c2nc(CS(=O)(=O)CC(=O)NCc3cccc(F)c3)c(C)o2)cc1 | 0.115
39 | CCOC(=O)CC(=O)CSc1nc2c(C)c(C)ccc2cc1C | 1.07
40 | COc1ccc(-c2nn(CCC#N)cc2C(=O)Nc2cccc([N+](=O)[O-])c2)cc1OC | -1.26
